Data published in PubChem BioAssay (Tox21).
A number with no mark means an inactive call. Records with an inconclusive call do not appear. A call without a number means that no potency is given here. Active and inactive are the calls of the source. Unless noted, calls come from the whole dose curve; as a rule, active = well fitted curve in the direction sought with a large enough effect in the repeat runs; inconclusive = weak or mixed curves; inactive = no such curve, though single readings can be large; an effect the other way counts as inactive or inconclusive.

Key:
[1] = molecular target: Estrogen receptor beta (Homo sapiens) (UniProt Q92731); test: qHTS assay to identify small molecule antagonists of the estrogen receptor beta (ER-beta) signaling pathway (AID 1259378; active = well fitted inhibition curve with a large enough effect in the signal ratio in the repeat runs, not every such curve was filed as active; the % refers to the signal ratio; note: potency is the fitted concentration of half-maximal effect)
Summary of the method: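 ER-beta-UAS-bla HEK293T cells in 2% charcoal-stripped FBS medium treated with compound plus 1nM final 17-beta-estradiol for 16 hr at 37C. Beta-lactamase reporter read by FRET substrate fluorescence after 2 hours at room temperature.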

[2] = qHTS assay to identify small molecule agonists of the androgen receptor (AR) signaling pathway in the presence of an antagonist - cell viability counter screen (AID 1259379);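 note: MDA-kb2 human breast cancer cells carrying an MMTV luciferase reporter; series mostly up to about 92 µM; nearly all actives have a fitted effect of over 25% in size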
Summary of the method: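 Nilutamide-containing (3.0uM final) MDA-kb2 cultures, 3,000 cells/well, were treated with compounds across 15 concentrations. After 16 hr at 37C with no CO2, cell viability was determined by CellTiter-Fluor fluorescence in the luciferase assay wells.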

[3] = qHTS assay to identify small molecule agonists of the estrogen receptor beta (ER-beta) signaling pathway - cell viability counter screen (AID 1259380); note: nearly all actives have a fitted effect of over 30% in size
Summary of the method: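 Steps: plate ER-beta-UAS-bla HEK293T cells, rest 6 hr; add compounds in DMSO; incubate 16 hr at 37C, 5% CO2; add FRET substrate 2 hr; add CellTiter-Glo, wait 30 min at room temperature; read luminescence.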

[4] = molecular target: Androgen receptor (Homo sapiens) (UniProt P10275); test: qHTS assay to identify small molecule agonists of the androgen receptor (AR) signaling pathway in the presence of an antagonist (AID 1259381; calls by dose curve; note: nearly all actives have a fitted effect of over 15% in size)
Summary of the method: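 Reporter-gene luminescence from MDA-kb2 cells exposed 16hr at 37C (0% CO2) to 15-point compound titrations with 3.0uM final nilutamide as AR antagonist.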

[5] = qHTS assay to identify small molecule antagonists of the estrogen receptor beta (ER-beta) signaling pathway - cell viability counter screen (AID 1259382); note: series mostly up to about 92 µM; nearly all actives have a fitted effect of over 55% in size
Summary of the method: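 Viability is scored by CellTiter-Glo luminescence (30 min, room temperature) in ER-beta-UAS-bla HEK293T wells already read for reporter fluorescence. Compound exposure lasts 16 hr at 37C alongside 1nM 17-beta-estradiol in charcoal-stripped serum medium.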

[6] = molecular target: Estrogen receptor (Homo sapiens) (UniProt P03372); test: qHTS assay to identify small molecule agonists of the estrogen receptor alpha (ER-alpha) signaling pathway in the presence of an antagonist (AID 1259383; calls by dose curve; note: top concentration of the series differs between compounds; nearly all actives have a fitted effect of over 15% in size)
Summary of the method: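 Readout was ERE-driven luciferase luminescence in VM7Luc4E2 cells, which express full-length ER-alpha endogenously. Compounds were tested at 15 concentrations for 22hr alongside 10.0nM ICI-182,780 (final concentration).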

[7] = qHTS assay to identify small molecule agonists or antagonists of the thyroid stimulating hormone receptor (TSHR) signaling pathway - wild type cell line counter screen (AID 1259384; calls by dose curve)
Summary of the method: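 Wild-type Hek293 cells, 800/well, 18 h at 37C, then compound with Ro20-1724 for 30 min RT. cAMP by HTRF (cAMP-d2/anti-cAMP cryptate), 1 h RT, fluorescence read. 15 concentrations, triplicates.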

[8] = molecular target: Thyrotropin receptor (Homo sapiens) (UniProt P16473); test: qHTS assay to identify small molecule antagonists of the thyroid stimulating hormone receptor (TSHR) signaling pathway (AID 1259385; calls by dose curve; note: nearly all actives have a fitted effect of over 20% in size)
Summary of the method: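 TSHR-HEK293 cells (800/well) plated 18 h, then compounds with Ro20-1724 and TSH at 1.5 ng/mL final, 30 min at room temperature. cAMP quantified by HTRF (cAMP-d2/anti-cAMP-cryptate, 1 h); 15 concentrations in triplicate.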

[9] = qHTS assay to identify small molecule agonists of the estrogen receptor alpha (ER-alpha) signaling pathway in the presence of an antagonist - cell viability counter screen (AID 1259386);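 note: series mostly up to about 92 µM; cells exposed to compounds for 22 h at 37 °C before the viability read; nearly all actives have a fitted effect of over 30% in size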
Summary of the method: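 In this counter screen, compound effects on VM7Luc4E2 viability were tested in the presence of the antagonist ICI-182,780 at 10.0nM final. Compounds were dosed at 15 concentrations, exposure lasted 22hr, and the CellTiter-Fluor signal was read.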

[10] = molecular target: Progesterone receptor (Homo sapiens) (UniProt P06401); test: qHTS assay to identify small molecule agonists of the progesterone receptor (PR) signaling pathway (AID 1346784; calls by dose curve; note: nearly all actives have a fitted effect of over 30% in size)
Summary of the method: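 Reporter assay, GripTite PR-UAS-bla HEK 293T cells: 16 hr exposure to DMSO-dissolved compounds at 37C, 5% CO2, in steroid-depleted (2% charcoal-stripped FBS) medium; beta-lactamase measured by FRET fluorescence.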

Estrogen receptor (Homo sapiens), sequence (P03372 whole entry, looked up): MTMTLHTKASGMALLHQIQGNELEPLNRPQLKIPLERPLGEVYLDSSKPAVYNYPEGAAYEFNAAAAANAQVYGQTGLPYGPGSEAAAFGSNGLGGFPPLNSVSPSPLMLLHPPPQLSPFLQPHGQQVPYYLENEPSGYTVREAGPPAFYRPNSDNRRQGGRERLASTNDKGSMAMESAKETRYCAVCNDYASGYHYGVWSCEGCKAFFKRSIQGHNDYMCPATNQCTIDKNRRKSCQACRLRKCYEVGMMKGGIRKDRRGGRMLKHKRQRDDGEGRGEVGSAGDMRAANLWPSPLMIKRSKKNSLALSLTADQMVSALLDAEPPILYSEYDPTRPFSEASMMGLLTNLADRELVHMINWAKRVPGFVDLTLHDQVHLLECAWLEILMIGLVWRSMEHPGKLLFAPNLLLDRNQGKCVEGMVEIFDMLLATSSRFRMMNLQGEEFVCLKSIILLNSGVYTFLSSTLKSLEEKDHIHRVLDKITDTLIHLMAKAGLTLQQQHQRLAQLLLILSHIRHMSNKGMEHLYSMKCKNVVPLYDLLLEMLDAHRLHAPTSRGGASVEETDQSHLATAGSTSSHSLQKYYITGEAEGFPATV
Androgen receptor (Homo sapiens), sequence (P10275 whole entry, looked up): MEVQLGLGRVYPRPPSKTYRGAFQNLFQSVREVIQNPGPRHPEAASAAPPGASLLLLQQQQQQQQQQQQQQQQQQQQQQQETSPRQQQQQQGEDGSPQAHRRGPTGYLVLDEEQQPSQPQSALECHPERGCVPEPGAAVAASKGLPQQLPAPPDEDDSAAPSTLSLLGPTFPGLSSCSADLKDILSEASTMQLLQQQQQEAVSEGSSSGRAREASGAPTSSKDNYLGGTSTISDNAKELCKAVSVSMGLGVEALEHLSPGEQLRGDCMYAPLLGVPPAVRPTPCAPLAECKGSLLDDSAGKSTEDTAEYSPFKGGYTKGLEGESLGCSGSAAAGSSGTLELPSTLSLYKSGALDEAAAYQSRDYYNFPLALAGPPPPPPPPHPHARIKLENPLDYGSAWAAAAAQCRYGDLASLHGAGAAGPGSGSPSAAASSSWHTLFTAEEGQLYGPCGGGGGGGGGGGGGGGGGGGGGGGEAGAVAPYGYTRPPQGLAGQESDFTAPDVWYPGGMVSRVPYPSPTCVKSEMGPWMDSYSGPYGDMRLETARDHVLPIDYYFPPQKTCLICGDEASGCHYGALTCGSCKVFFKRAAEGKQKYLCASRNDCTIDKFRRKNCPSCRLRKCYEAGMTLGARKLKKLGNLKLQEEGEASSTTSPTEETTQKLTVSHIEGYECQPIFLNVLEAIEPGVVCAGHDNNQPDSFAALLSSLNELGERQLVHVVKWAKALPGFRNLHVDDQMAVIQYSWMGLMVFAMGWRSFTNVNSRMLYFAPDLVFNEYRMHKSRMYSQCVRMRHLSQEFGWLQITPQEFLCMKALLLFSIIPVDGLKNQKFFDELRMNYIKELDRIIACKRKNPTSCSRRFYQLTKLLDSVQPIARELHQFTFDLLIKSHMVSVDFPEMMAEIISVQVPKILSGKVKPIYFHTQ
Estrogen receptor beta (Homo sapiens), sequence (Q92731 whole entry, looked up): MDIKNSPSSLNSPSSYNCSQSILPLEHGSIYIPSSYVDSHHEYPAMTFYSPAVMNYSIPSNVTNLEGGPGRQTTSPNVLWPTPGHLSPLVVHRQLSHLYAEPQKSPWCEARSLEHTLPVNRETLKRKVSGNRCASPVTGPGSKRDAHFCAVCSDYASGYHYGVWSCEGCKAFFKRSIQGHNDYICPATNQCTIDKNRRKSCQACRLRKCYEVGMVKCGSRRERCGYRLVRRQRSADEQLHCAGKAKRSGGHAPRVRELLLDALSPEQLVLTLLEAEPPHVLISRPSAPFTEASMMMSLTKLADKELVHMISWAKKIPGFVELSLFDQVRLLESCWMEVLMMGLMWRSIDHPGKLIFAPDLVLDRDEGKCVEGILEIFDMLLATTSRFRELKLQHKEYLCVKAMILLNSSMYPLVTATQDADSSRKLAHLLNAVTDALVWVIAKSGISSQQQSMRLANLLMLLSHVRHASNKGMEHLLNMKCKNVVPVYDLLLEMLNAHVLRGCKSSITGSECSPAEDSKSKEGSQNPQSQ
Progesterone receptor (Homo sapiens), sequence (P06401 whole entry, looked up): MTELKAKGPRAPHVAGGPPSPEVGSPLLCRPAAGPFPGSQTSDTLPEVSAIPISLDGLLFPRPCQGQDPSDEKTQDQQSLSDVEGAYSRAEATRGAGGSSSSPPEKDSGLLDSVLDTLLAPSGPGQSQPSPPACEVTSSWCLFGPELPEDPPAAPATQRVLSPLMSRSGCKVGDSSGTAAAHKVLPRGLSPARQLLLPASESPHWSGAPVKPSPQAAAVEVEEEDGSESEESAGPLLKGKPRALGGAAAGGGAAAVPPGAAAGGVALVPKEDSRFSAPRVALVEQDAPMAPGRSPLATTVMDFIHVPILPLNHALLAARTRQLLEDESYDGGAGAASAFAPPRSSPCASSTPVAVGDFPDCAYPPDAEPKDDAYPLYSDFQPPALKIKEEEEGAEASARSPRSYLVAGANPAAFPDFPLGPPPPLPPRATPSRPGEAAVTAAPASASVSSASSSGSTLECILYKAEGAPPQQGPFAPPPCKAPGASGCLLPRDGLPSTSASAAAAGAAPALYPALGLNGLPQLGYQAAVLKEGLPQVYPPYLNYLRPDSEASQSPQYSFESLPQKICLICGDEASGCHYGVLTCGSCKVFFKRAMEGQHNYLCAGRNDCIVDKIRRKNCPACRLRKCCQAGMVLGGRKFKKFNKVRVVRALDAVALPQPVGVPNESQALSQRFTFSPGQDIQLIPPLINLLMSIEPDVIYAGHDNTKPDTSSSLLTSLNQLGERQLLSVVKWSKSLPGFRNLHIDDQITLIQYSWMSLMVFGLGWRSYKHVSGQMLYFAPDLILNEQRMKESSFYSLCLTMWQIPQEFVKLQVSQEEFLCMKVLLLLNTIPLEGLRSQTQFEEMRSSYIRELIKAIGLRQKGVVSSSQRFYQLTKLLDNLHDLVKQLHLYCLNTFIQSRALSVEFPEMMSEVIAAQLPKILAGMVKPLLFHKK
Thyrotropin receptor (Homo sapiens), sequence (P16473 whole entry, looked up): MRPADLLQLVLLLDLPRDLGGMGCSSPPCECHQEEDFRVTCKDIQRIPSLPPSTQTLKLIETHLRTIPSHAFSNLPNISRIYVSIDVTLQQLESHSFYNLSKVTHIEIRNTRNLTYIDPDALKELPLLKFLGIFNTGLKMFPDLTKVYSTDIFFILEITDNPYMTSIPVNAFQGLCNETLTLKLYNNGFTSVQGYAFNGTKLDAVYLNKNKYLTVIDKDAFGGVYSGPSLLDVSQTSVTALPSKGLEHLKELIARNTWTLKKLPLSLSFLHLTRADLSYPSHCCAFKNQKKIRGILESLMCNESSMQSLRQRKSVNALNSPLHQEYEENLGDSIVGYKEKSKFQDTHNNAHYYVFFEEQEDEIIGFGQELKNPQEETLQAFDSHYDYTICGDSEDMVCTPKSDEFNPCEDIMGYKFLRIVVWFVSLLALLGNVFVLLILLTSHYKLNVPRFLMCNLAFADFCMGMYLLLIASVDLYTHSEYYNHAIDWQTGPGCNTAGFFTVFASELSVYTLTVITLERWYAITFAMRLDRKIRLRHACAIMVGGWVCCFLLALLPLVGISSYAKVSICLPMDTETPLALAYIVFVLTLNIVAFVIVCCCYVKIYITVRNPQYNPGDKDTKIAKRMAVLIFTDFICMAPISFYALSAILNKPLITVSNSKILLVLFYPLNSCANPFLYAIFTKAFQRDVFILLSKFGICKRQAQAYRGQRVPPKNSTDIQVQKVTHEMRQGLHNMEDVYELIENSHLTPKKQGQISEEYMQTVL

Row | Structure (SMILES) | Potency [1] | Potency [2] | Potency [3] | Potency [4] | outcome [5] | outcome [6] | outcome [7] | outcome [8] | Potency [9] | Potency [10]
1 | CCOc1c(N2CCOCC2)cnn(C)c1=O | inactive | inactive | inactive | inactive | inactive | inactive | inactive | inactive | inactive | –
2 | CC(=O)O[C@@]12CO[C@@H]1C[C@H](O)[C@@]1(C)C(=O)[C@H](O)C3=C(C)[C@@H](OC(=O)[C@H](O)[C@@H](NC(=O)OC(C)(C)C)c4ccccc4)C[C@@](O)([C@@H](OC(=O)c4ccccc4)[C@H]21)C3(C)C | inactive | inactive | inactive | inactive | inactive | inactive | – | – | inactive | inactive
3 | COC(=O)C1=C(C)NC(C)=C(C(=O)OC(C)C)C1c1cccc2nonc12 (stereo not given) | 26.6 µM (active) | inactive | inactive | inactive | inactive | – | inactive | – | inactive | inactive
4 | O=C(O)CCSCCC(=O)O | inactive | inactive | inactive | inactive | inactive | inactive | inactive | inactive | inactive | –
5 | O=C(O)Cc1csc(-c2ccc(Cl)cc2)n1 | inactive | inactive | inactive | inactive | inactive | inactive | inactive | inactive | inactive | –
6 | CC(C)C1CCC(O)CC1 (stereo not given) | inactive | inactive | inactive | inactive | inactive | – | inactive | inactive | inactive | inactive
7 | O=S(=O)(O)c1cc(O)c(O)c(S(=O)(=O)O)c1 | inactive | inactive | inactive | inactive | inactive | inactive | – | – | inactive | inactive
8 | C=C(C)C(=O)OCC(O)CO (stereo not given) | inactive | inactive | inactive | inactive | inactive | – | inactive | inactive | inactive | inactive
9 | CCCCCCCC1CCCC1=O (stereo not given) | inactive | inactive | inactive | inactive | inactive | inactive | inactive | inactive | inactive | –
10 | O=C(CO)[C@@H](O)[C@H](O)[C@@H](O)CO | inactive | inactive | inactive | – | inactive | inactive | inactive | inactive | inactive | –
11 | CCCCCCCCCC[N+](C)(C)[O-] | inactive | inactive | inactive | inactive | inactive | inactive | – | – | inactive | inactive
12 | CCCOC(=O)CC | inactive | inactive | inactive | inactive | inactive | inactive | inactive | inactive | inactive | inactive
13 | CC1(C)OC[C@@H](COC(=O)CCc2ccc(OC[C@@H](O)CNCCNC(=O)N3CCOCC3)cc2)O1 | inactive | inactive | inactive | inactive | inactive | inactive | inactive | inactive | inactive | inactive
14 | COc1cc(C(=O)OC(COCCC(C)C)CN2CCOCC2)cc(OC)c1OC (stereo not given) | inactive | inactive | inactive | – | inactive | inactive | inactive | inactive | inactive | inactive
15 | CCCCOCCOC(=O)COc1cc(Cl)c(Cl)cc1Cl | inactive | inactive | inactive | inactive | inactive | inactive | inactive | inactive | inactive | inactive
16 | CC1CCC(CO)CC1 (stereo not given) | inactive | inactive | inactive | inactive | inactive | inactive | inactive | inactive | inactive | inactive
17 | CCOC(=O)CCC(=O)OCC | inactive | inactive | inactive | – | inactive | inactive | inactive | inactive | inactive | –
18 | [K+] | inactive | inactive | inactive | – | inactive | inactive | inactive | inactive | inactive | inactive
19 | Cc1ccc(-c2ncc(Cl)cc2-c2ccc(S(C)(=O)=O)cc2)cn1 | inactive | inactive | inactive | inactive | inactive | inactive | inactive | inactive | inactive | –
20 | CCOC(=O)COc1cc(-n2ncc(C(F)(F)F)c(C)c2=O)c(F)cc1Cl | inactive | inactive | inactive | inactive | inactive | inactive | inactive | inactive | inactive | inactive
21 | CC(COc1ccccc1)NN (stereo not given) | inactive | inactive | inactive | – | inactive | inactive | inactive | inactive | inactive | inactive
22 | CC1=CCC(O)(C(C)C)CC1 (stereo not given) | inactive | inactive | inactive | – | inactive | inactive | inactive | inactive | inactive | –
23 | NS(=O)(=O)Cc1noc2ccccc12 | inactive | inactive | inactive | inactive | inactive | – | inactive | inactive | inactive | inactive
